Measurements from the supplement of paper PMC3334620.
The full ranking holds about 33,000 sequences; the median of “E-score (-0.5 to 0.5)” is about -0.032, and the highest 2% start at about 0.36. The sample holds the highest values, similar sequences and a random draw of the others, so the mix is not that of the screen.

What follows are sequences tested against T1, Sko1 (UniProt Q02100) (assay: PBM E-score (8-mer binding enrichment) (E-score (-0.5 to 0.5)); higher = stronger / more preferred TF binding). Conditions: protein concentration: 200 nM; construct: GST-full length.
T1 sequence: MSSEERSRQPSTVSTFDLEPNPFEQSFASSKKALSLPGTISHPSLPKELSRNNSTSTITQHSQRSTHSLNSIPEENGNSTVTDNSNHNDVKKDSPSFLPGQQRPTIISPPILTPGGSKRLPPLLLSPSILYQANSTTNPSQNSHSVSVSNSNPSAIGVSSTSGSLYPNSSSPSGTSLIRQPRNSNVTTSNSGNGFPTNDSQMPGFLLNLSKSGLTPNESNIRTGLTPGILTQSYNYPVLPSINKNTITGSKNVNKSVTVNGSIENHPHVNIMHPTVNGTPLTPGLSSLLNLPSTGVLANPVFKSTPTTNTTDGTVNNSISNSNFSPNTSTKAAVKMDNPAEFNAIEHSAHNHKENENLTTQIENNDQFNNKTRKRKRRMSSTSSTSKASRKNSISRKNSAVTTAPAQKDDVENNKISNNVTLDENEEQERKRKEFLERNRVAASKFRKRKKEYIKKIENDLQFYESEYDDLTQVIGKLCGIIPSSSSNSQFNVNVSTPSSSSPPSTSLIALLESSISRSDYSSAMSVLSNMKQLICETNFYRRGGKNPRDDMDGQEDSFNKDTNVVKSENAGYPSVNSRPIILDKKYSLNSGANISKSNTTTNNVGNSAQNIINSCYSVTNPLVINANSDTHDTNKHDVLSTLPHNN
Description: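 Universal 'all 10-mer' protein binding microarrays (Agilent AMADID 015681) probed with GST-tagged S. cerevisiae TFs (full-length or DBD) made by in vitro transcription/translation (PURExpress), about 100-200 nM. Bound TF was detected with fluorescent anti-GST. Each ungapped 8-mer (which stands for itself and its reverse complement) is scored by the PBM enrichment score (E-score), a modified Wilcoxon-Mann-Whitney statistic from -0.5 to +0.5, computed with the Universal PBM Analysis Suite. Scale: above 0.35 generally sequence-specific binding.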

Sequence	PBM E-score
AGGCACGA	0.0425
AACTCCTT	-0.0253
AGGTGCTA	-0.0841
GTTCTTTA	0.175
ATGACGAG	0.462
GGCCCTAA	-0.259
ATTAAGCG	0.0319
TATGACGA	0.475
CGCGTAAA	0.311
AAATGATG	0.373
CTAATTTA	0.261
CCGGTGGA	-0.297
GCCCGTCA	-0.00134
TCGACGCA	0.0313
ACTAGGGC	-0.211
CGCCGTGC	-0.189
ACATCAGA	0.122
AATGGCGT	0.387
GTCTCAAA	-0.0308
CCTGAGGC	-0.278
AATGTCGT	0.371
AATCGTCC	0.0937
ACCGTCAT	0.378
AGACGTTC	0.125
CGCCCCAC	-0.0143
AAACGCAT	0.0801

Sequence	PBM E-score
AAGTAAAG	-0.152
ACTGAAGA	0.0507
ACGAGACT	0.0545
GCGTCCAC	-0.0966
ATACGACG	0.234
GAGTAATA	0.183
GCGTCATA	0.481
CCTCATGC	-0.142
ATGTGCAC	-0.0142
AATGGCGC	-0.0228
CAGGCAGC	-0.349
CATTCGTA	0.317
AGGTCACT	-0.0104
AGTATGAA	0.0617
CCCGTACA	-0.273
GTAGGGGA	-0.186
CACGTGTA	0.399
CATTGAGG	-0.021
ACGTCACC	0.489
ACCACGTC	0.363
ACGTACAT	0.449
TAAACGTA	0.42
GCGTAAAA	0.279
ACTAACAG	0.0358
AAGTAAAT	0.139
CTGACATA	0.266

Sequence	PBM E-score
GCTGGAAC	-0.188
CGTGTGGC	0.152
GCTTGCTA	-0.191
AACCTACC	-0.193
GCCACGCA	0.0845
ACCCTGAA	-0.0751
CACGTATA	0.431
AAACGGGC	-0.131
GATTACGC	0.425
ACTTGTGG	-0.0685
ACTGAAGT	-0.0247
GGACTCGA	-0.342
AATCACGC	0.205
AAACCTTG	0.0199
AACAGGTT	-0.0299
ATTACGCA	0.47
ACGCGTAA	0.382
GCGTACGC	0.269
CCACGTCA	0.477
CAAATATC	0.109
AATTACCA	0.151
CAACGTAG	0.354
ACTTTACA	0.158
ACATCAAG	0.242
AAGGTCGA	-0.0566
CCGTGTAG	-0.181

Sequence	PBM E-score
ACACGTCT	0.292
GCGTCGAC	0.0596
CCCAATAC	0.0194
CCATGACG	0.475
AATACGTC	0.464
TTTTAAAA	0.233
GGCGTATA	0.148
AGAGGTAG	-0.178
AGGTATGC	0.118
GATTACAC	0.0868
AGACGTCT	0.271
AGACTTAT	-0.0312
GCAACCGA	-0.129
CCGTAGAC	-0.135
CCTGACGA	0.24
ACGTCGTG	0.361
CACGTCGG	0.183
GGTCAGAC	-0.241
CTAATGAC	0.299
AAGGATGG	0.00772
ACGCCGTC	0.192
CGAAACTC	-0.0389
CCGTATTA	0.152
CATGACTC	-0.0516
GTTCGTAA	0.355
AACCGCTT	-0.113

Sequence	PBM E-score
AAGTAATG	0.0878
AGAACGTA	0.366
CGTCAACA	0.323
CGTAATCA	0.452
GGTGCGTA	0.299
ATTCGTCC	0.119
ATATTACC	0.251
ACATTACG	0.425
GCCGTACA	-0.148
CCTCATCC	-0.292
ACACGGAG	-0.13
AACGTATT	0.434
ACGTAATC	0.492
ATGATGAG	0.275
ATGGCGTG	0.336
GATACGAA	0.227
CCTATGAC	0.308
ACCACGGG	-0.243
CGACGACA	0.0871
GCACGTCC	0.0489
TGCGTACA	0.36
CCATTGAG	0.00857
CGTCCGAC	-0.0238
ATAGCGAG	-0.0959
AAATTCTG	0.052
CGACATCA	0.355

Sequence	PBM E-score
ACCTTGTG	-0.0718
CACTGGGC	-0.304
CAGAACTC	-0.0896
GTCTATGA	0.238
AGGTTAAA	-0.104
AGGTTTTG	-0.0965
AACGACGT	0.411
ACGTGGAT	0.398
AGCTTGCA	0.0429
ATGGCAGG	-0.281
CGCATACG	0.378
CACACGCC	0.0149
AAGTAGAT	-0.00622
CCTACCGA	-0.168
CGTCGAAA	0.247
TACGTTGA	0.38
GGTATGAC	0.183
TCGGCTCA	-0.111
CGAGTCGC	-0.243
CAGCATCG	-0.332
AAGTACCT	-0.0422
GTCCGTAA	0.00251
AACACGTT	0.313
TCATAGAA	0.219
CCAATGGA	-0.215
CGTGCAAG	0.0462

Sequence	PBM E-score
AATCATAG	0.126
CCTACGAA	0.0841
AAACGTAC	0.37
GGCGTCAA	0.235
ATGTCAGC	0.129
CCTGCGTC	0.122
AAAGATGG	-0.0167
CCACGTTC	0.0509
ACGTGTCA	0.378
GATATGAC	0.326
ACAACGTC	0.368
ACCGTACG	0.145
AAATCTCG	0.014
CTCATATA	0.0195
AATCACGT	0.429
TATCTGGA	-0.215
TCACGCAA	0.384
GGACGCAA	0.164
CGTAATGA	0.461
TGAAGACA	0.0964
AACGTCTA	0.239
GTCGGTGA	0.049
AATTCAAA	0.193
GGACGTCA	0.466
TACGTACA	0.477
CTTGAAGA	-0.132

Sequence	PBM E-score
CCGAACTC	-0.125
CTCAGCCC	-0.249
CAGGCTCC	-0.335
ATATGCCA	-0.0891
GGCACGTA	0.395
AGGTACTG	-0.125
ACGTCGAA	0.292
AAACTGAG	-0.159
ATCAAGTA	0.0281
CCTCACTC	-0.0833
CACGTAAC	0.449
ACTACGGA	-0.036
ACCGACGT	0.376
CGTCGTCC	-0.0443
ATGACATC	0.44
GTGCGCAA	0.114
ATTACAAA	0.234
CGCGTCAG	0.222
ATGTCGTG	0.239
ACTGCAAC	-0.0632
CCTACGTA	0.477
ATCGTCAG	0.263
CCGTACGC	0.0653
CTTAAAGA	0.00637
AAGAAGGT	-0.0729
ACGCCATA	0.393

Sequence	PBM E-score
GCGTGTTA	0.114
ACACGGGT	-0.189
AACCGCCC	-0.295
CGATCTAA	0.0385
CACCTGTC	-0.232
TACGTCCA	0.404
CACCTGGC	-0.0659
AGCGCTGC	-0.167
GATGACGC	0.473
GAGATGAC	0.254
GTTCCGCA	0.00536
CGTCATCA	0.489
CCGTAAGC	-0.0492
ATGTATTG	0.196
TGGCCCAA	-0.0707
TGAATGAA	0.197
GGACACTA	-0.125
CGTCTAAG	0.0318
AACGTGCA	0.191
CTGATCGC	-0.0786
